In the library only some 21% were active in any assay of this set; here they are far more common.
Sm TGR block: qHTS Assay for the Inhibitors of Schistosoma Mansoni Peroxiredoxins | Schistosoma mansoni thioredoxin glutathione reductase (TGR), Q962Y6 | purified TGR, DTNB reduction, TNB absorbance 405 nm | Potency, µM (titrated, usually from 114 µM), for the others: at the top dose activity change, negative = inhibition, most hits filed as inhibitors | 3% of 360,000 active; note: potency is the fitted concentration of half-maximal effect; % is set by controls: 0 for no effect and ±100 for the full control effect; nearly all actives have a fitted effect of over 60% in size
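First, TGR (20 nM dispensed) and NADPH were mixed with compound. Second, a 15 min room-temperature incubation followed. Third, further NADPH and then DTNB were added to start the reaction. Finally, TNB absorbance was monitored kinetically.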
Pf growth 48h: Primary qHTS for delayed death inhibitors of the malarial parasite plastid, 48 hour incubation; P. falciparum luciferase growth in erythrocytes, 48 h; Potency, µM (highest dose often 28.7 µM), inactives show top-dose activity change, negative = inhibition, usual class: inhibitors; 5.9% of 310,000 active; note: potency is the fitted concentration of half-maximal effect; % is set by controls: 0 for no effect and ±100 for the full control effect
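Firefly luciferase activity from engineered P. falciparum reports growth; inhibitors lower the luminescent signal. Cultures contained 2% hematocrit erythrocytes at 0.1% final parasitemia.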
Cycloheximide cs: Cycloheximide Counterscreen for Small Molecule Inhibitors of Shiga Toxin. max response, %. AID 2314, 2010. cell reporter, cycloheximide protein synthesis inhibition counterscreen. 12% of 300,000 active; in the data active = max response mostly above about 13%, no sharp cut-off; inactive = mostly below about 14%; note: read at 38.3 µM for the half of the compounds with a filed dose; 0% is about no effect
Shiga inhibitor: A qHTS for Small Molecule Inhibitors of Shiga Toxin | Vero cells, Shiga toxin protein synthesis inhibition reporter | inhibition, % at 38.7 µM | 9.2% of 290,000 active | AID 2315, 2010; in the data active = inhibition mostly above about 28%, no sharp cut-off; inactive = mostly below about 43%; note: 0% is about no effect
NS1 function inh: qHTS Assay for Inhibitors of Influenza NS1 Protein Function; Potency, µM (top dose mostly 46.1 µM), for inactives: at the top dose activity, positive = more growth; 0.4% of 270,000 active; calls by dose curve; note: potency is the fitted concentration of half-maximal effect; actives are rising curves; nearly all actives have a fitted effect of over 50% in size
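Compounds were scored for reversing the slow growth caused by influenza A NS1 in S. cerevisiae, measured by optical density at 600 nm. Assay medium contained 2% galactose at pH 6.0; NS1-free yeast of the same strain were the positive control.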
Pf growth 96h: Primary qHTS for delayed death inhibitors of the malarial parasite plastid, 96 hour incubation. 6.9% of 320,000 active. Potency, µM (series often up to 28.7 µM), inactives show top-dose activity change, negative = inhibition, hits mostly inhibitors. P. falciparum luciferase reporter growth, 96 h; note: potency is the fitted concentration of half-maximal effect; % is set by controls: 0 for no effect and ±100 for the full control effect
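Two parasite generations (96 h, 37 C, 5% CO2) of compound exposure in infected erythrocytes (0.05% parasitemia, 2% hematocrit). Luciferase-reporter P. falciparum; decreased luminescence indicates inhibited growth, aimed at apicoplast-acting delayed death.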
Active calls of the source: *; ? = inconclusive; / = no result shown; [ ] = remark or other dose. Unless noted, calls come from the whole dose curve; as a rule, active = well fitted curve in the direction sought with a large enough effect; inconclusive = small, poorly fitted or top-dose-only effect, or another doubt; inactive = no such curve, though single readings can be large; an effect the other way counts as inactive or inconclusive.

SMILES	Sm TGR block	Pf growth 48h	Cycloheximide cs	Shiga inhibitor	NS1 function inh	Pf growth 96h
Cc1cc(C)n2ncc(/C(N)=N/OC(=O)c3ccccc3F)c2n1	2.0%	189.8%	24.9*	50.4*	-3.9%	92.3%
COc1ccc(N2CCN(Cc3nc4ccccc4[nH]3)CC2)cc1	3.8%	-6.7%	1.5	38.3	-12.9%	-29.9%
O=C(Nc1ccccc1C(=O)NCc1cccnc1)c1cccc([N+](=O)[O-])c1	0.3%	-26.4%	6.5	-16.1	-1.2%	35.9%
COc1ccccc1CCn1c(N)c(C#N)c2nc3ccccc3nc21	-8.6%	9.28µM*	2.0	9.3	11.9%	?
O=C(CN1C(=O)NC(c2ccccc2)(c2ccccc2)C1=O)NC1CCCCC1	4.2%	-20.1%	/	/	/	-3.7%
Cc1nn(-c2ccc(F)cc2)c(-n2cccc2)c1C(=O)N1CCN(c2ccc(F)cc2)CC1	0.9%	/	/	/	/	/
CCCC(=O)Nc1ccc2c(c1)nc1n2CCN(CCOC)C1	20µM*	-3.2%	4.6	3.8	2.8%	-19.1%
O=C(Cn1ncc2c(=O)oc3ccccc3c21)NCc1ccc(Cl)cc1	-6.7%	/	/	/	/	/
CCOC(=O)c1cc(-c2ccc(OC)cc2)n[nH]1	14.3%	55.1%	69.4*	100.7*	-3.3%	22.6%
CC[C@H](C)[C@H](NC(=O)[C@H](CC(C)C)NC(=O)[C@H](CO)NC(=O)[C@H](CCC(=O)O)NC(=O)[C@H](CC(C)C)NC(=O)[C@H](Cc1ccc(O)cc1)NC(=O)[C@H](CCCCN)NC(=O)[C@H](CCCCN)NC(=O)[C@H](C)NC(=O)[C@H](CO)NC(=O)[C@H](CC(C)C)NC(=O)[C@H](CCC(N)=O)NC(=O)CNC(=O)[C@H](CC(C)C)NC(=O)[C@H](CC(C)C)NC(=O)[C@H](CCCNC(=N)N)NC(=O)[C@H](CO)NC(=O)[C@H](Cc1ccccc1)NC(=O)[C@H](CC(=O)O)NC(=O)[C@H](CO)NC(=O)[C@@H](NC(=O)[C@H](Cc1ccccc1)NC(=O)[C@@H](NC(=O)CNC(=O)[C@H](CC(=O)O)NC(=O)[C@H](C)NC(=O)[C@@H](N)Cc1cnc[nH]1)C(C)C)[C@@H](C)O)C(N)=O	/	/	-8.7	-7.0	/	/
O=C(O)CN1C(=O)/C(=C/c2ccc(N3CCCCC3)o2)SC1=S	2.82µM*	-13.2%	-1.3	-4.9	?	-8.6%
COc1ccccc1NC(=O)c1cnc(SC)nc1	-8.3%	26.1%	-0.9	/	-4.1%	12.2%
Cc1cc(F)c(Nc2ncnc3cc(OCc4ccccc4)ccc23)cc1O	/	/	3.5	17.0	/	/
CCOC(=O)Nc1ccc2nc(N3CCCCCC3)sc2c1	-1.3%	111.1%	34.3*	125.6*	-40.5%	164.4%
O=C(NCCOc1ccccc1)c1cc(S(=O)(=O)N2CCOCC2)ccc1F	4.2%	6.2%	-6.4	-11.3	-5.4%	?
COc1ccccc1Cc1nc2ccccc2nc1SCC(=O)N1CCN(c2ccccc2)CC1	9.9%	/	/	/	/	/
O=C(CCNc1ccc(F)cc1)c1ccco1	3.98µM*	5.0%	52.2*	90.1*	-7.6%	?
O=C1CCCC/C1=C/Nc1ccc2c(c1)OCO2	0.0%	82.3%	30.5*	109.4*	-1.5%	-18.0%
COc1ccc(NC(=O)Nc2ccc(N3CCOCC3)c3nonc23)c(OC)c1	-1.1%	26.5%	-0.7	-13.2	/	93.6%[5.75 µM]
CC(C)(C)c1ccc(OCc2cc(=O)n3c4c(sc3n2)CCCC4)cc1	-7.8%	/	/	/	/	/
CC(=O)c1ccc(NC(=S)NNC(=O)NC2CCCCC2)cc1	2.9%	15.9%	20.5*	58.8	/	21.9%
COC(=O)c1ccc2c(=O)n(CC3CCCO3)c(SCC(=O)Nc3ccccc3OC)nc2c1 (stereo not drawn)	8.0%	?	1.2	12.7	-31.8%	55.7%
COC(=O)c1ccc(NC(=O)c2ccccc2N(C)S(=O)(=O)c2ccccc2)cc1	-17.8%	/	16.3*	7.9	-8.2%	?
CCCCNC(=O)C1CCN(S(=O)(=O)c2cc(Br)cc3c2N(C(=O)CC)CC3)CC1	-7.1%	/	/	/	/	/
c1ccc(Cn2nnnc2CN2CCN(c3ncccn3)CC2)cc1	-1.1%	-9.2%	-3.6	5.6	-7.6%	4.65µM*
CNc1nc(-c2ccc3c(c2)CCN3C(=O)c2cccc(F)c2)cs1	-6.0%	-3.9%	43.9*	59.4*	-32.4%	-37.9%
Cc1ccc2c(c1)c1c(c(=O)n(-c3ccccc3)c(=O)n1Cc1ccccc1C)n2C	-2.9%	/	/	/	/	/
COc1ccc(/C=N/N=C2/NC(=O)CC(C(=O)O)S2)cc1 (stereo not drawn)	-9.8%	2.4%	1.0	-3.6	20.8%	44.4%

Screens (PubChem)
